# Experimental data from PubChem BioAssay.
# Records with an inconclusive call do not appear. Calls of active or inactive are those of the source.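 How the source made its calls, unless noted: active means viability at or under a set limit in both replicates, limit being median viability minus 3 SD (cut at about 48% in these data, passing the limit was not always enough); inconclusive means at or under the limit in just one replicate; inactive means at or above the limit in both replicates.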
# What was measured:
# [1] = reducers of endogenous Her2 protein level, primary screen, SKBR3 breast tumor cells, AlphaScreen, ATP viability (AID 461;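 active means Her2 level under about 52% in both replicate screens, with viability over 70% of control, limit read from the data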;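 on Her2 level: lower value means less Her2 protein in the cells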;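 on viability: percent of carrier control wells set as 100% viability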); details: 18-24 h, measured here: SKBR3 viability, ATP luminescence, at 10 µM
# [2] = target: Receptor tyrosine-protein kinase erbB-2 (Homo sapiens) (UniProt P04626); assay: as above; details: 18-24 h, at 10 µM, stronger effect = lower value
# [3] = SK-BR-3 cell growth inhibitors, pilot screen, 24 h, human (AID 572;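 active means viability at or below 10% of carrier control in both of two separate runs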;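 further: compound exposure lasted between 18 and 24 h rather than exactly 24 h; 100% = carrier-treated control wells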); details: SK-BR-3 viability, CellTiter-Glo luminescence, at 10 µM, stronger effect = lower value
# [4] = HUVEC growth inhibition – cell-based, human, primary screen (AID 575;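 active means viability at or below 30% in both replicate assays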;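 further: 100% = median of untreated cell wells with 0.1% DMSO on each plate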); details: HUVEC proliferation, CellTiter-Glo luminescence, 72 h; at 10 µM; stronger effect = lower value
# [5] = growth inhibitors of H69AR lung tumor, primary screen, human, duplicate replicates (AID 580); details: H69AR lung tumor cells viability, ATP luminescence, 72 h; at 10 µM; stronger effect = lower value;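 further: 100% = mean luminescence of untreated wells and 0% = no signal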
# [6] = reversal of MRP1-mediated doxorubicin resistance, pilot screen, H69AR cells, doxorubicin co-treatment (AID 601;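 active means viability loss from added drug above about 55%, and viability with drug at most 40%, in both replicates, limit read from the data, passing the limit was not always enough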); details: CellTiter-Glo, 72 h, at 10 µM; for differential viability (reversal): stronger effect = higher value
# [7] = 384-well plate pilot, post-Golgi transport modulator project, inhibition of yeast transport mutant growth (AID 636; in the data active means inhibition above about 31%); details: absorbance 615 nm, about 18 h, stronger effect = higher value
# [8] = growth suppression of yeast trafficking mutant, preliminary HTS, modulators of trafficking downstream of Golgi apparatus project, 1536-format plate, OD 615 nm (AID 637; in the data active means inhibition above about 30%); details: yeast transport mutant growth, absorbance 615 nm, 18 h; stronger effect = higher value
# [9] = OD615 S. cerevisiae growth inhibition, permissive medium, pilot counter-assay, permissive growth control for S. cerevisiae lifespan shortening project (AID 705;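 active means growth inhibition above 25% in both replicates, a cutoff set 3 SD above the mean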); details: OD615, 24 h, at 10 µM, stronger effect = higher value
# [10] = Restrictive medium S. cerevisiae growth inhibition, OD615, pilot screen of yeast lifespan reduction project, restrictive growth control (AID 706;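 active means growth inhibition above a set limit, 3 SD over mean compound inhibition, in both replicates, cut at about 43% in these data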;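 further: modified DeaD lifespan yeast strain shifted to restrictive glucose medium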); details: OD615, 48 h, at 10 µM, stronger effect = higher value
# [11] = viability gain of MRP-1-high H69AR cells under doxorubicin, pilot screen, MRP-1 activator project, CellTiter-Glo, duplicate (AID 807;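 active means viability increase at or above a cutoff of the median across tested compounds plus 3 SD, cut at about 8.5% in these data, passing the limit was not always enough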;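 further: compound pretreatment 18-22 h then 72 h combined with doxorubicin; 0% = doxorubicin alone and 100% = vehicle without doxorubicin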); details: H69AR viability with doxorubicin, CellTiter-Glo luminescence; at 10 µM; stronger effect = higher value
# [12] = growth suppression of beta-catenin knockout HCT116, pilot screen, human colon tumor cells (AID 823;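 active means cell viability at or below a set limit in both duplicate runs, the limit being the all-compound median minus 4 SD, cut at about 23% in these data, passing the limit was not always enough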;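 further: 0% = wells killed by 20 µM Hyamine and 100% = untreated DMSO cell wells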); details: CellTiter-Glo, 60 h, at 10 µM, stronger effect = lower value
# [13] = growth suppression of PTEN-deleted HCT116, pilot screen, cell-based, HCT116 clonal line, CellTiter-Glo (AID 824;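 active means viability at or below 27.92% in each of two runs, the all-compound median minus 4 SD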;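 further: 0% = 20 µM Hyamine control and 100% = vehicle cell control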); details: 60 h, at 10 µM, stronger effect = lower value
# [14] = inhibitors of the yeast RAM network, pilot screen, dse1pr::URA3 reporter, 5-FOA selection (AID 869;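 active means inhibition over a set limit, the all-compound mean plus 3 SD, in both replicate runs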;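 further: 0% = DMSO wells with no growth and 100% = 10 µM 1-NA-PP1 with full growth; RAM network block rescues cells from 5-FOA so hits raise OD615 growth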); details: S. cerevisiae dse1pr::URA3 5-FOA growth, OD615, 2 d; at 10 µM; stronger effect = higher value; strain carries analog-sensitive mutant Cbk1 kinase
# [15] = RAM signaling pathway blockade in yeast – S. cerevisiae, Pdr1DBD-CYC8 efflux-inhibited sensitized strain, primary screen (AID 1298;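 active means RAM network inhibition above 8.4% in each of two replicates, 3 SD over the compound average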;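 further: 0% = DMSO untreated cells without growth and 100% = 10 µM 1-NA-PP1 full growth; higher means more yeast growth rescued from 5-FOA killing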); details: S. cerevisiae cbk1-as DSE1-URA3 strain, 5-FOA growth OD615, 2 d; at 50 µM; stronger effect = higher value
# [16] = H69AR cells + 2 uM doxorubicin, measured here: viability with 2 uM doxorubicin, stronger effect = lower value
# [17] = H69AR cells, compound alone cytotoxicity
# Receptor tyrosine-protein kinase erbB-2 (Homo sapiens), sequence (P04626 whole entry, looked up): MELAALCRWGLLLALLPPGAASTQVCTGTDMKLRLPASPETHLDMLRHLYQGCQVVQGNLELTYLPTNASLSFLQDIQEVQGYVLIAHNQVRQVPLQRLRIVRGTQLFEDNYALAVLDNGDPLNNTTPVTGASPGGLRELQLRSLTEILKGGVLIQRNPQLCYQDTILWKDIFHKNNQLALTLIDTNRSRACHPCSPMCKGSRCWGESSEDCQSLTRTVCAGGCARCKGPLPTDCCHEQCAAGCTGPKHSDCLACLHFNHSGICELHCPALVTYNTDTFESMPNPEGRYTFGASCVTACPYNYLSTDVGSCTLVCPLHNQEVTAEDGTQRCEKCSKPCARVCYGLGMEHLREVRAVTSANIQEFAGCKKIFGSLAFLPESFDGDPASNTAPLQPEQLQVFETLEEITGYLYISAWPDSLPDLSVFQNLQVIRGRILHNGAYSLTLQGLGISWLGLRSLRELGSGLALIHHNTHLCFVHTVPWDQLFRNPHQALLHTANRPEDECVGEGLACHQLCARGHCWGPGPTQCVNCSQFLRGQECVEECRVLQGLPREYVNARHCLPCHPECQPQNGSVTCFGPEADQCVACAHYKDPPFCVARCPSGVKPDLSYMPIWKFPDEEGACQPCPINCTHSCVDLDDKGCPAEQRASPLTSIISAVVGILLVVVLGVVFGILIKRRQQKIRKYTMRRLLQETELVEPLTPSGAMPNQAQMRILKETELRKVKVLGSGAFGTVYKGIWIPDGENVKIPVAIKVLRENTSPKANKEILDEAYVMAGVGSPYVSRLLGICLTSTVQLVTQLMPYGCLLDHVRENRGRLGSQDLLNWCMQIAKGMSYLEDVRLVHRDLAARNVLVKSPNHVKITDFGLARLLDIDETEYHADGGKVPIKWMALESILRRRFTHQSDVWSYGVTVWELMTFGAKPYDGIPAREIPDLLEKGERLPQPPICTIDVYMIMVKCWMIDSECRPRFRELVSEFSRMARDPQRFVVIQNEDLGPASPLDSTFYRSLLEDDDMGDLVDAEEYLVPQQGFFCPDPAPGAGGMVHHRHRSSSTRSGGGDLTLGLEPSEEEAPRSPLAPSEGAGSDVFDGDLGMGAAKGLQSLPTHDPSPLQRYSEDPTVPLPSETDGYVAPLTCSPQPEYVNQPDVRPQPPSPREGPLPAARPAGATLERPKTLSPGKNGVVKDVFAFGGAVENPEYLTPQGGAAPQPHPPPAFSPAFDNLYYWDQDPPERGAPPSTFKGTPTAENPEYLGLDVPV
SMILES,viability [1] [%],Her2 level [2],viability [3],viability [4],viability [5],differential viability (reversal) ([6]; H69AR cells + 2 uM doxorubicin),"viability [6, 16] [%]","viability [6, 17] [%]",inhibition [7],inhibition [8],growth inhibition [9],growth inhibition [10],viability increase [11],viability [12],viability [13],inhibition [14],RAM network inhibition [15]
CC1CCC(NC(=O)Cn2ncc3ccccc32)CC1 (centres undefined),106,108% (inactive),106% (inactive),107% (inactive),95.5% (inactive),7.93% (inactive),87.6,95.5,-3.47% (inactive),-8% (inactive),-9.46% (inactive),1.29% (inactive),-0.27% (inactive),97.9% (inactive),100% (inactive),1.21% (inactive),1.78% (inactive)
CC1=C(C(=O)OC(C)C)C(c2ccccn2)n2ncnc2N1 (centres undefined),108,113% (inactive),108% (inactive),89.5% (inactive),98.1% (inactive),6.04% (inactive),92.1,98.1,-3.2% (inactive),0.83% (inactive),-5.88% (inactive),-3.54% (inactive),-0.55% (inactive),106% (inactive),99.5% (inactive),2.84% (inactive),7.35% (inactive)
CCOc1ccc(N(CC(=O)NC2CCCCC2)S(=O)(=O)c2c(C)noc2C)cc1,79.5,86.5% (inactive),79.5% (inactive),87.3% (inactive),74.3% (inactive),-11.3% (inactive),85.6,74.3,-2.31% (inactive),-12.8% (inactive),-6.46% (inactive),0.415% (inactive),-1.54% (inactive),95.5% (inactive),89% (inactive),3.15% (inactive),1.06% (inactive)
COc1ccccc1CNC(=O)C1CCCN(S(=O)(=O)c2cccc3cccnc23)C1 (centres undefined),92.5,98.5% (inactive),92.5% (inactive),111% (inactive),92% (inactive),-0.39% (inactive),92.3,92,-4.53% (inactive),-2.17% (inactive),-5.17% (inactive),-12.7% (inactive),-3.42% (inactive),90.6% (inactive),91.6% (inactive),3.08% (inactive),6.37% (inactive)
CC1Cc2nc(SCC(=O)N3CCCc4ccccc43)n(C)c(=O)c2S1 (centres undefined),97,91% (inactive),97% (inactive),84.8% (inactive),72% (inactive),20.9% (inactive),51.2,72,-4.27% (inactive),0.33% (inactive),-5.25% (inactive),-9.97% (inactive),-3.51% (inactive),76.1% (inactive),73.4% (inactive),3.17% (inactive),6.46% (inactive)
CCOC(=O)N1CCC(NC(=O)c2ccc(CS(=O)(=O)c3c(Cl)cccc3Cl)o2)CC1,84.5,90% (inactive),84.5% (inactive),95.8% (inactive),104% (inactive),6.95% (inactive),96.6,104,2.31% (inactive),0.83% (inactive),-12.4% (inactive),-27.1% (inactive),-1.87% (inactive),106% (inactive),93.5% (inactive),1.53% (inactive),2.82% (inactive)
O=C(c1sc2ccccc2c1Cl)N(Cc1cccs1)C1CCS(=O)(=O)C1 (centres undefined),100,100% (inactive),100% (inactive),73.2% (inactive),85.5% (inactive),3.69% (inactive),81.8,85.5,1.07% (inactive),0.17% (inactive),-7.52% (inactive),-11.5% (inactive),-4.05% (inactive),92.2% (inactive),86.5% (inactive),0.395% (inactive),7.16% (inactive)
CCOCCCNC(=O)Cn1cc2c(n1)CCCCC2,114,104% (inactive),114% (inactive),109% (inactive),103% (inactive),6.04% (inactive),96.8,103,1.03% (inactive),2.67% (inactive),-3.18% (inactive),-3.17% (inactive),-0.62% (inactive),100% (inactive),99.9% (inactive),2.07% (inactive),3.72% (inactive)
c1ccc(N2CCN(Cc3cn4cccnc4n3)CC2)cc1,98,94% (inactive),98% (inactive),97.2% (inactive),97.6% (inactive),3.72% (inactive),93.9,97.6,-2% (inactive),-6.07% (inactive),-10.3% (inactive),-6.25% (inactive),1.38% (inactive),98% (inactive),95.1% (inactive),0.465% (inactive),6.85% (inactive)
CCCCC(NS(=O)(=O)c1ccc(OC)cc1)C(=O)O (centres undefined),110,108% (inactive),110% (inactive),101% (inactive),98.4% (inactive),4.5% (inactive),93.9,98.4,-0.39% (inactive),-4.17% (inactive),-19.3% (inactive),-7.24% (inactive),0.29% (inactive),99.1% (inactive),97.1% (inactive),1.7% (inactive),3.29% (inactive)
O=c1oc2c3c4c(cc2s1)CCCN4CCC3,89,86% (inactive),89% (inactive),101% (inactive),95.6% (inactive),4.35% (inactive),91.2,95.6,-4.42% (inactive),-2% (inactive),2.12% (inactive),-7.54% (inactive),-3.91% (inactive),101% (inactive),97.1% (inactive),1.76% (inactive),6.79% (inactive)
CC(C)c1ccc(C(O)c2cnc(C(C)C)n2C)cc1 (centres undefined),112,92% (inactive),112% (inactive),116% (inactive),88.1% (inactive),6.51% (inactive),81.6,88.1,-4.13% (inactive),2.5% (inactive),-6.82% (inactive),-0.345% (inactive),0.64% (inactive),96.4% (inactive),91% (inactive),0.355% (inactive),1.77% (inactive)
